Results taken from the supplement of paper PMC11732987, “Enantioselective OTUD7B fragment discovery through chemoproteomics screening and high-throughput optimisation” (Communications Chemistry, 2025).

Tests used:
Assay in all cases: log2 ratio of Biotin-Ahx-Ub-VS probe labelling (fragment/DMSO); higher = less target engagement (more negative = stronger competition), active = hit call of the paper (q ≤ 0.05, log2 ratio ≤ -1)
Settings in all cases: compound concentration: 200 uM; treatment time: 3 h
[1] = target: T1, USP19 (UniProt O94966)
T1 sequence (whole entry): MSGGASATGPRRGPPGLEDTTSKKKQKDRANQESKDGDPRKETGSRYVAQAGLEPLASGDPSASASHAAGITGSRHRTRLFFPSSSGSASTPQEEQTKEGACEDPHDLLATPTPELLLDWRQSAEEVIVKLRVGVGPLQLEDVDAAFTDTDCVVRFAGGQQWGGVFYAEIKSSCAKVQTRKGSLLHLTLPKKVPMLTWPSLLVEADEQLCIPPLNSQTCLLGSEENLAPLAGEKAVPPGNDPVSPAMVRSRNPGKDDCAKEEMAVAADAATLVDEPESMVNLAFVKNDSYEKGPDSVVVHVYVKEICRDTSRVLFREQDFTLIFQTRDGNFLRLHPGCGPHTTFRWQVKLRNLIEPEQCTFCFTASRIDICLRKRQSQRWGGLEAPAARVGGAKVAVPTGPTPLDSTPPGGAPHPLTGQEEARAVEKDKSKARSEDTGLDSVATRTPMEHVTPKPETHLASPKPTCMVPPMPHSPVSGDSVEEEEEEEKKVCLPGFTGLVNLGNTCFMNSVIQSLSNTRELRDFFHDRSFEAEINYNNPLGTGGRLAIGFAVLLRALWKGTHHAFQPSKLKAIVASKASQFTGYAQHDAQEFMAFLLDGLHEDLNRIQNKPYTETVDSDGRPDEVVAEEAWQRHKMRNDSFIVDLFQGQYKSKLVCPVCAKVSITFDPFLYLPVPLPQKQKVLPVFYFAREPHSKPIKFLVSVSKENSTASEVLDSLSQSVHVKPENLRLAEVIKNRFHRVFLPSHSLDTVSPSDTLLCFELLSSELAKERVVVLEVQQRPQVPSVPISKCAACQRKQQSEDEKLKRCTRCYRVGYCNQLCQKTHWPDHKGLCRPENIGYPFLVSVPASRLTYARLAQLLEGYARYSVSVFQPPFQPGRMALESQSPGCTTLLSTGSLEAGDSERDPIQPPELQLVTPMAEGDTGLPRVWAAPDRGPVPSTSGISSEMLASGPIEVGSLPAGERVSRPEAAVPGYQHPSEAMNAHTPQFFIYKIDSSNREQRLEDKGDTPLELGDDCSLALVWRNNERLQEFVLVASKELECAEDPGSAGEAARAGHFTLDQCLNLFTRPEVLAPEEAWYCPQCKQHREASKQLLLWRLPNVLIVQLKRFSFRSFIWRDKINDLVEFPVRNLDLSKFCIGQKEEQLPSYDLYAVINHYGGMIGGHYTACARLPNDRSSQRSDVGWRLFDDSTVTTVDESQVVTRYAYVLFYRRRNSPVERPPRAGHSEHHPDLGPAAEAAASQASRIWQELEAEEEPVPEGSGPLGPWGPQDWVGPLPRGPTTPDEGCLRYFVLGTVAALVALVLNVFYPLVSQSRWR
How it was run: (§1)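 In triplicate, 495 µg of HEK293T lysate per sample was incubated with fragment at 200 µM or vehicle for 3 h. Biotin-Ahx-Ub-VS was then added to 0.5 µM final for 1 h, and labelled DUBs were captured with NeutrAvidin, digested with LysC and trypsin, and measured by diaPASEF LC-MS/MS. Data are average log2 fragment/vehicle ratios by unpaired t-test from global-median-normalised Spectronaut label-free quantities, restricted to proteins with ≥2 unique peptides.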

[2] = target: T2, USP22 (UniProt Q9UPT9)
T2 sequence (whole entry): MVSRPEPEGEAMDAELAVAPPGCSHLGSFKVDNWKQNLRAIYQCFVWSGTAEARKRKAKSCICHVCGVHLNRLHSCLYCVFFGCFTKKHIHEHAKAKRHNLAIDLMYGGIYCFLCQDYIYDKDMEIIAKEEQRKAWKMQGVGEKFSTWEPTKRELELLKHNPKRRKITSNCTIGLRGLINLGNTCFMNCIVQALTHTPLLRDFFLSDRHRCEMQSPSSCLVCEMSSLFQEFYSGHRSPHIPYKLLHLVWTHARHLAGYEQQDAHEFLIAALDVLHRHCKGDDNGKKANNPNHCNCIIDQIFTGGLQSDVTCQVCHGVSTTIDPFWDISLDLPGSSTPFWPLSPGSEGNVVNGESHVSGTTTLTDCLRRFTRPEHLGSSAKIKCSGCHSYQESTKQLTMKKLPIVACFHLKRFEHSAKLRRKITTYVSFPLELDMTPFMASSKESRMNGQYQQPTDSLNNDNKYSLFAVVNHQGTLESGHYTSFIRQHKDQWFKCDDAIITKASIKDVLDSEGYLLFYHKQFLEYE
How it was run: as §1

[3] = target: USP24 (UniProt Q9UPU5)
Chain of USP24 (Q9UPU5 whole entry): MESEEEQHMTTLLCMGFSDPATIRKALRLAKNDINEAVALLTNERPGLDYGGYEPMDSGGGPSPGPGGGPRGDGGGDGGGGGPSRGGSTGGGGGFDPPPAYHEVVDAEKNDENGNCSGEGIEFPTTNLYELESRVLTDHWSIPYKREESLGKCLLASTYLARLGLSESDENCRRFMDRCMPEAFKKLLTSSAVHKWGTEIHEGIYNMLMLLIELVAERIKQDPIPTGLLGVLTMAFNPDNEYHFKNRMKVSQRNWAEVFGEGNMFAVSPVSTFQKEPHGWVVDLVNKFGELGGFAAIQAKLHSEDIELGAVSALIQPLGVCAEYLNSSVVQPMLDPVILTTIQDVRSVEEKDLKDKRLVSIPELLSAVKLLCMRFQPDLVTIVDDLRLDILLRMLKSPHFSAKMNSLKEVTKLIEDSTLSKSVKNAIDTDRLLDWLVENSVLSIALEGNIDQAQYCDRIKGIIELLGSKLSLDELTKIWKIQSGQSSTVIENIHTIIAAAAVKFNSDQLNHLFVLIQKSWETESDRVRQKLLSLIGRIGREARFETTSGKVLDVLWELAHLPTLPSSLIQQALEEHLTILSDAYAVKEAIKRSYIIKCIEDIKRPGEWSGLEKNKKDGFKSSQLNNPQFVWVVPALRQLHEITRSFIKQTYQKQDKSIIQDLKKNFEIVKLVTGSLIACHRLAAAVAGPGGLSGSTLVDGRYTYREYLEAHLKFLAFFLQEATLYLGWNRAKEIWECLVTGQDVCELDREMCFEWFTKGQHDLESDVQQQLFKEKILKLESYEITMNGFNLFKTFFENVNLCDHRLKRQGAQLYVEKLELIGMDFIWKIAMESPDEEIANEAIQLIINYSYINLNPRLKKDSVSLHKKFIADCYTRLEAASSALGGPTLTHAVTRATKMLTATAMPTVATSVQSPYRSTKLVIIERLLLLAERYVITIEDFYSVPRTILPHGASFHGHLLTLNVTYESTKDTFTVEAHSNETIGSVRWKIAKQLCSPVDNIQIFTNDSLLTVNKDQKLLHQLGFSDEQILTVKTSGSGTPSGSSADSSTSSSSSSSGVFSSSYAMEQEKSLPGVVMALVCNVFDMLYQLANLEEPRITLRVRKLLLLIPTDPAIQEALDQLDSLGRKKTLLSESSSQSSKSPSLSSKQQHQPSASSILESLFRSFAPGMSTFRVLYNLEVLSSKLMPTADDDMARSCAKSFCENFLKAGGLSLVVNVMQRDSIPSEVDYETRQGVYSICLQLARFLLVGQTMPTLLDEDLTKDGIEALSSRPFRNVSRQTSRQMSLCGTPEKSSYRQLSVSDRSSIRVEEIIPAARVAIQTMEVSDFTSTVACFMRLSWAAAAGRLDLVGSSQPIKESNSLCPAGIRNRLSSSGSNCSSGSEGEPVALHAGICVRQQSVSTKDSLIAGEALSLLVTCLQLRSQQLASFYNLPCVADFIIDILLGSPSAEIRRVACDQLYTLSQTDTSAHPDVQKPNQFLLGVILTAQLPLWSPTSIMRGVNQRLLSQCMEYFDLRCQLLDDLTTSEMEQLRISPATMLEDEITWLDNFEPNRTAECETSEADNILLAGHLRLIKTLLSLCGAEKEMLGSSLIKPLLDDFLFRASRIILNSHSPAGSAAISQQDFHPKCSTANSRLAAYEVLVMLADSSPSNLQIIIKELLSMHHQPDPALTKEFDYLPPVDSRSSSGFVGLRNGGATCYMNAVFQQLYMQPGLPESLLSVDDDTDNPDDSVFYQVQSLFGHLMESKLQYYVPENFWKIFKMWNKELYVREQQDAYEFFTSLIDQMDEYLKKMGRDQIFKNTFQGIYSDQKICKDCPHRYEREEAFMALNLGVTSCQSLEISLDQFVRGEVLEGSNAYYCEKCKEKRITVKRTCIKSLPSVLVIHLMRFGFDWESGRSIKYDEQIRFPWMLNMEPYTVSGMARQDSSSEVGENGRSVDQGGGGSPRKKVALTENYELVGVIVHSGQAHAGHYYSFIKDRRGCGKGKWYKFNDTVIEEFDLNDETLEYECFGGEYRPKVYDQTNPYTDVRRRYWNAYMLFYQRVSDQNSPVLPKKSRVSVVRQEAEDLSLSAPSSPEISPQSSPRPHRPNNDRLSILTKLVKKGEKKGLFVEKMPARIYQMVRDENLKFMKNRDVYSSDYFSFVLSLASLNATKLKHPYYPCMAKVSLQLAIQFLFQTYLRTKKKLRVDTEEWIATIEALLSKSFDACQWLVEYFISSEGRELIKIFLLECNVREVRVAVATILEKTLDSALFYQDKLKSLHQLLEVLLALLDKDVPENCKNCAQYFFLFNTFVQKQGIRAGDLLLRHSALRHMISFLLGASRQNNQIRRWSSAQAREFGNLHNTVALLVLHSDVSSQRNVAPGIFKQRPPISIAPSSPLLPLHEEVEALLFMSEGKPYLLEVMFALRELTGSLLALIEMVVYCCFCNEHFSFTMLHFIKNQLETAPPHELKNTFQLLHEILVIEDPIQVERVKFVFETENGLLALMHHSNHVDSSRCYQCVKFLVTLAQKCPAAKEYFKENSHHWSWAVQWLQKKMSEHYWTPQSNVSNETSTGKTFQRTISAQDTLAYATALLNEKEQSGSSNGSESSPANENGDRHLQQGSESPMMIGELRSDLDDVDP
How it was run: as §1

[4] = target: T3, USP25 (UniProt Q9UHP3)
T3 sequence (whole entry): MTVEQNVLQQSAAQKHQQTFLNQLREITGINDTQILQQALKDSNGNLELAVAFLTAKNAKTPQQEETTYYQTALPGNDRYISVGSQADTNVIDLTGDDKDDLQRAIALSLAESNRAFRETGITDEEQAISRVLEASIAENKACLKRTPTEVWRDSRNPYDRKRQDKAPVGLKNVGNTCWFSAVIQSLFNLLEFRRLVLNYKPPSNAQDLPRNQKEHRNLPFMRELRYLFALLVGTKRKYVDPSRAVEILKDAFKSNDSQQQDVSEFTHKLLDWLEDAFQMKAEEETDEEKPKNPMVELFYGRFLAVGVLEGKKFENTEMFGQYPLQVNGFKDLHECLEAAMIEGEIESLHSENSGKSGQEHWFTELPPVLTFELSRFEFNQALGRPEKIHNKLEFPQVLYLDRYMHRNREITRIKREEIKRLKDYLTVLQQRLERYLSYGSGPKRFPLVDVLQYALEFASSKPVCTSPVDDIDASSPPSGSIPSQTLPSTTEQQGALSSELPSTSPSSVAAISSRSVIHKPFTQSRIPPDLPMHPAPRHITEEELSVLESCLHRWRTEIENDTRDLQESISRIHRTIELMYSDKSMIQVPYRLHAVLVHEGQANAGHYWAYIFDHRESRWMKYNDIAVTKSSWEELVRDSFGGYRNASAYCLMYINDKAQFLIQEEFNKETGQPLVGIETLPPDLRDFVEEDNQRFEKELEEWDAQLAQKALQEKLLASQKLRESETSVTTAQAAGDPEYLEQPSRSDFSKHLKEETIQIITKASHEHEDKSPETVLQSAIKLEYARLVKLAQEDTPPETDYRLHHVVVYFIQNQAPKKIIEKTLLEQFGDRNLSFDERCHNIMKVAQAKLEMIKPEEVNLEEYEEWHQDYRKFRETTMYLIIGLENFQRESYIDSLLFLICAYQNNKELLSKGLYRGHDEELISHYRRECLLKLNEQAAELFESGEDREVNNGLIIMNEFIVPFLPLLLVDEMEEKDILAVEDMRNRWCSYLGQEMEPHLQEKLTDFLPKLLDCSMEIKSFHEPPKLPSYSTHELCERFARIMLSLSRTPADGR
How it was run: as §1

[5] = target: T4, USP28 (UniProt Q96RU2)
T4 sequence (whole entry): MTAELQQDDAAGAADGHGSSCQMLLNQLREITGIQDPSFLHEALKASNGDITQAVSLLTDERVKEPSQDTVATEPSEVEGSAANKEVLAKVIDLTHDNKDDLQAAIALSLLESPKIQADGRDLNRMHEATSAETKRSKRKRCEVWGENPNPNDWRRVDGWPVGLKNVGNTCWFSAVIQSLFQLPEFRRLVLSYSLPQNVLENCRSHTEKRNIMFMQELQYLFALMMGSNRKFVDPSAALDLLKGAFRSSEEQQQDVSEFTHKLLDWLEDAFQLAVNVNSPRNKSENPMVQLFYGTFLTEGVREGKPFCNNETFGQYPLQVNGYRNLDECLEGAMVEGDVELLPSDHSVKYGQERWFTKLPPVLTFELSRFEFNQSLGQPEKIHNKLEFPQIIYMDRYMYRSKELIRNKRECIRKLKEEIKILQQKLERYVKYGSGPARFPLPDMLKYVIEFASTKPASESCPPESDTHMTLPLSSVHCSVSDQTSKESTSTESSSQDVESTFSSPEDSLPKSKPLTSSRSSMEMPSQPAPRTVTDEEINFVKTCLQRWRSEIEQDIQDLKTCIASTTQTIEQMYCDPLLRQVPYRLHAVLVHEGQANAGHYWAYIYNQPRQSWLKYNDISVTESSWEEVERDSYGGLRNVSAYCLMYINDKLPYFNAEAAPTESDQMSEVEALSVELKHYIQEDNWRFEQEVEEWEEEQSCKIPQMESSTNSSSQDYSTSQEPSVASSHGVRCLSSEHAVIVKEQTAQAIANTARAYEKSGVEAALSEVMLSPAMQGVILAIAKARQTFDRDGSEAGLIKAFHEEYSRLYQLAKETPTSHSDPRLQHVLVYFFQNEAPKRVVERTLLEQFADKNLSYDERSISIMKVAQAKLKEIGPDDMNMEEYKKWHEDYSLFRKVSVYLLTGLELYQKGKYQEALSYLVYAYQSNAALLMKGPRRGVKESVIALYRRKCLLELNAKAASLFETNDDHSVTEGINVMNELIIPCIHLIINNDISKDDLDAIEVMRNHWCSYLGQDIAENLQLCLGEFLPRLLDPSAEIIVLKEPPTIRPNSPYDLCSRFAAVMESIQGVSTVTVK
How it was run: as §1

Measured: log2 ratio of Biotin-Ahx-Ub-VS probe labelling

CN(C)C(=O)c1ccc(CNC(=O)CCl)cc1
inactive: [1] 0.123 | [2] 0.0551 | [3] 0.117 | [4] -0.513 | [5] -0.359
